Screening results as filed in PubChem BioAssay.
Rows were chosen to be rich in hits. Some 2.6% of all compounds tested hit in one or more screens of this group.
ATXN2 expr inh: inhibitors of ATXN2 expression; HEK-293 ATXN2-luciferase reporter, luminescence, 24 h; Potency, µM (doses to about 57 µM), without a hit: top-dose activity change, negative = inhibition, hits mostly inhibitors; 0.72% of 360,000 active; AID 1745845; also: potency is read from the fitted curve at half-maximal effect; % is scaled to controls: 0 for no effect and ±100 for the full control effect; nearly all actives have a fitted effect of over 55% in size
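qHTS (up to 57 uM final) was run with 24 h compound exposure of reporter cells at 37 °C. Each well was multiplexed: SteadyGlo luminescence measured ATXN2-luciferase expression after a fluorogenic Gly-Phe-AFC viability readout (25 uM final).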
ATXN viability: viability counter-screen for ATXN expression inhibitors; S2 cells (HEK-293 line with an ATXN2-luciferase reporter) viability, CellTiter-Fluor protease fluorescence, 24 h; 0.49% of 400,000 active; Potency, µM (top dose mostly 56.7 µM), most hits filed as cytotoxic; AID 651635; also: potency is read from the fitted curve at half-maximal effect; nearly all actives have a fitted effect of over 40% in size
uPA surface inh: inhibitors of cell surface uPA generation. Potency, µM (highest dose often 38.3 µM), inactives show at the top dose activity change, negative = inhibition, most hits filed as inhibitors. AID 540303. cell surface uPA generation assay, qHTS. 0.31% of 330,000 active; active = well fitted inhibition curve with a large enough effect; inconclusive = small, poorly fitted or top-dose-only effect; inactive = no such curve, though single readings can be large or run the other way; tested in mouse RAW 264.7 cells; also: potency is read from the fitted curve at half-maximal effect; % is scaled to controls: 0 for no effect and ±100 for the full control effect; nearly all actives have a fitted effect of over 55% in size
HepG2 viability: counter-screen for TGF-b inhibitors: cytotoxicity in HepG2 cells; HepG2 CAGA-GFP viability, ATP luminescence, 18 h; Potency, µM (series often up to 46.1 µM), without a hit: at the highest dose activity change, negative = cytotoxicity, hits mostly cytotoxic; 0.76% of 410,000 active; also: potency is read from the fitted curve at half-maximal effect
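HepG2 CAGA-GFP cells (1000/well, DMEM with 1% FBS) received compound, then TGF-beta at 500 pg/mL final, and were incubated 18 hours at 37 degrees C. Viability was read by CellTiter-Glo luminescence. Media-only wells were set as complete cell-killing and DMSO as no toxicity.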
Giardia kill: Giardia lamblia killing; activity change, % at 7.66 µM, hits read low; Giardia lamblia trophozoite viability; 0.15% of 340,000 active; in the data active = activity change below about -80%; inconclusive = between about -30% and that limit;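 also: parasites exposed to compound for two days anaerobically before the ATP read; % is scaled to controls: 0 for no effect and ±100 for the full control effect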
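Luminescence from cellular ATP indicates surviving trophozoites (100 cells/well) following 48 hrs anaerobic compound treatment at 37 deg C; signal develops 15-30 min at room temperature.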
TGFb SMAD3 inh: blocks TGF-b signaling; 1.2% of 410,000 active; AID 588855; HepG2 CAGA-GFP TGF-b/SMAD3 reporter, GFP fluorescence, 18 h; TGF-beta stimulated, 500 pg/mL final; Potency, µM (top dose mostly 46.1 µM), for inactives: at the highest dose activity, negative = inhibition, actives largely listed as inhibitors; also: potency is read from the fitted curve at half-maximal effect; % is scaled to controls: 0 for no effect and ±100 for the full control effect; nearly all actives have a fitted effect of over 65% in size
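HEPG2 CAGA-GFP, 1000 cells/well; 2 h settle, 37 C; cpd via pin tool; TGF-b 500 pg/mL final; 18 h, 37 C; GFP imaging ex488/em500-530; %Activity normalised to -TGF-b and +DMSO controls; CRC fit, curve class.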
* marks the source's active call; other numbers are inactive results; i = inactive; u = inconclusive; x = no result given. Unless noted, calls follow the shape of the dose curve; as a rule, active = well fitted curve in the direction sought with a large enough effect; inconclusive = small, poorly fitted or top-dose-only effect, or another doubt; inactive = no such curve, though single readings can be large; an effect the other way counts as inactive or inconclusive.

SMILES	ATXN2 expr inh	ATXN viability	uPA surface inh	HepG2 viability	Giardia kill	TGFb SMAD3 inh
CCOc1cc(-c2c(C#N)c(N)nc3c2CCCC3C)ccc1O (stereo not given)	-8%	i	-15%	-4%	4	u
Cc1nc2ccccc2nc1CN1CCOc2ccc(C(C)(O)COc3ccccc3)cc2C1 (stereo not given)	x	i	x	x	x	x
Cc1cccc(NC(=O)CSc2nc3ccccc3c3nc(CCn4cncc4C)nn23)c1	u	x	x	13µM*	x	u
Cc1c(Cl)ccc2sc(N3CCN(C(=O)C(C)C)CC3)nc12	u	u	x	-33%	x	u
O=C(CSc1c2c(nc3ccc(Cl)cc13)CCCC2)NCCCN1CCOCC1	x	x	8.9µM*	-38%	0	u
O=S(=O)(Nc1ccc(Cl)cc1)c1cccc(S(=O)(=O)c2ccc(Cl)c(Cl)c2)c1	u	u	x	-78%	x	14µM*
NC(Cc1ccccc1)c1csc(Nc2ccc(C(F)(F)F)cn2)n1 (stereo not given)	u	i	x	-84%	x	u
COc1ccc(Nc2nc(=O)c3cc([N+](=O)[O-])ccc3s2)cc1	-9%	i	4%	4µM*	-18	8%
Cc1cc(C)cc(OCCCn2c(CCNC(=O)C3CCCCC3)nc3ccccc32)c1	x	x	x	-34%	-29	u
CCCCNc1ccc(C(=O)OCCN(CC)CC)cc1	3%	i	x	x	x	x
COc1ccc(CN(CCCN)c2ccc(Br)cn2)cc1	x	x	x	x	11	x
CCOc1ccc(-n2c(C)nc3cc(C(=O)NCCC4=CCCCC4)ccc32)cc1	2%	i	x	-31%	x	18µM*
Oc1ccc(-c2nc3ccccc3s2)cc1	x	i	6.3µM*	-59%	-13	u
Cc1nc2c(OCc3ccc(C(F)(F)F)cc3)cccn2c1N(C)C(=O)CCC1CCCC1	32µM*	u	x	-92%	x	u
Cc1ccc(N(CCC#N)C(=O)CCl)cc1C	u	x	-17%	11µM*	0	u
Cc1cc(C(=O)NCc2nnc3n2CCN(Cc2ccc(F)cc2F)CC3)c(C)o1	x	i	x	x	x	x
COc1ccccc1CNc1nc(NCc2ccc(NC(C)=O)cc2)c2sccc2n1	u	i	x	-78%	x	18µM*
CCCc1[nH]c2ccc(C(=O)OC)cc2c1CCC	-2%	u	-26%	-33%	-5	-12%
CSc1nccc(-c2cc(Cl)c3c(c2)CC(CNC(=O)c2ccc(C)nc2)O3)n1 (stereo not given)	x	i	x	x	x	x
C[C@H](NCc1ccc2c(c1)nc(NC(=O)c1ccc(-c3cn[nH]c3)s1)n2CCc1ccccc1)C(C)(C)C	1.9µM*	x	x	x	x	x
CC(C)n1c(NCc2ccccc2O)nc2ccccc21	0%	i	-2%	-18%	-9	-15%
CC(=O)c1ccc(-c2ccc(C(=O)Nc3nc(-c4ccccn4)cs3)o2)cc1	-38%	i	u	-58%	-29	13µM*
COC(=O)c1cc(CNC(=O)c2ccncc2)cc(NC(=O)c2ccccc2Cl)c1	x	i	x	x	x	x
CCOc1ccc(-n2nc3ccc(NC(=O)Cc4ccccc4)cc3n2)cc1	u	14µM*	x	-93%	x	u
Fc1ccccc1-c1nnc2n1N=C(c1ccc(OC(F)F)c(OCC3CC3)c1)CS2	11%	i	-21%	-2%	-4	-8%
SMILES	ATXN2 expr inh	ATXN viability	uPA surface inh	HepG2 viability	Giardia kill	TGFb SMAD3 inh
CCC(=O)Oc1ccc(NC(=O)CSCc2ccccc2)cc1	x	u	10µM*	5%	14	4%
Cc1ccc([C@H]2C[C@@H](O)[C@H](n3cc(C4CC4)nn3)CN2CC2CCCCC2)cc1	-10%	i	x	-7%	x	0%
Nc1ccc(C(=O)c2cc3c(ccc4ccccc43)[nH]2)cc1	-12%	x	x	x	x	x
CCN(Cc1ccncc1)Cc1ccc2c(c1)CN(C(=O)c1ccc(C#CC(C)(C)O)o1)CCO2	x	i	x	x	x	x
NC(=O)c1ccccc1NC(=O)NC1CCCCC1	10%	i	-3%	-23%	-3	0%
COc1cc(=O)n2c(c1C(=O)NC(C)c1ccco1)CCN(Cc1ccccc1C(F)(F)F)CC2 (stereo not given)	x	i	x	x	x	x
COc1cc(-c2cnc3c(NC=O)cc(-c4cccc(C(F)(F)F)c4)cn23)cc(OC)c1OC	28µM*	u	x	-47%	x	u
Cc1ccc(-c2nnc(Nc3ccc(CC(N)=O)cc3)c3ccccc23)cc1	-3%	i	-23%	-47%	2	13µM*
CCCCN1CC(c2nc3ccccc3n2CCCCOc2ccc(C)c(C)c2)CC1=O (stereo not given)	u	x	x	-103%	x	11µM*
COc1ccccc1C(=O)NC(=S)Nc1ccc(N2CCN(C(=O)c3ccco3)CC2)cc1	-37%	i	-18%	6%	-3	2%
Cc1nc([N+](=O)[O-])cn1CC(O)c1ccc2c(c1)OCCO2 (stereo not given)	x	x	x	-21%	x	0%
O=C(CCl)N(c1ccccc1)C1CCCCC1	u	u	-16%	18µM*	-17	u
O=C(Nc1cccc(C(F)(F)F)c1)Oc1ccc(Cl)c2cccnc12	u	i	4%	14µM*	-3	7.1µM*
Cc1ccc(-c2ccccc2C#N)cc1	4%	i	x	x	x	x
Cc1cc(C=Nc2ccc(/C=C/c3ccnc4ccccc34)cc2)ccc1N(C)C	x	x	x	-40%	x	-13%
COc1ccc(C(=O)OCC(=O)Nc2sccc2C(N)=O)cc1OC	13%	i	-7%	1%	4	18%
CC(C)(C)OC(=O)N/N=C\c1ccc([N+](=O)[O-])s1	-10%	i	1%	-13%	1	-20%
O=C(Nc1ccon1)c1ccc(OC2CCCC2)cc1	99%	i	10µM*	-1%	u	-4%
Nc1ccn(C2CO[C@H](CO)O2)c(=O)n1 (stereo not given in full)	-3%	i	x	x	x	x
O=C(c1ccc(S(=O)(=O)c2cccc(Cl)c2)c([N+](=O)[O-])c1)N1CCN(c2ccccn2)CC1	x	i	-15%	-97%	2	11µM*
